Experiment [1] in a line: qHTS assay to identify small molecule antagonists of the thyroid receptor (TR) signaling pathway - cell viability counter screen (AID 743064). Further: nearly all actives have a fitted effect of over 50% in size. Further: potency means the concentration at half of the fitted maximal effect. The method in brief: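 In rat pituitary GH3.TRE-Luc reporter cells co-exposed to compound and 1 nM T3 for 23.5 h, cytotoxicity was assessed with CellTiter-Fluor in the same wells, read by fluorescence.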
For orientation: qHTS replaces the single test concentration by a dilution series.

Experiment [2] concerns thyroid hormone receptor (rat, GH3 cells). Description: qHTS assay to identify small molecule agonists of the thyroid receptor (TR) signaling pathway (AID 743066; calls by dose curve).
A short description of experiment [3]: qHTS assay to identify small molecule antagonists of the estrogen receptor alpha (ER-alpha) signaling pathway - cell viability counter screen (AID 743074; calls by dose curve;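 further: HEK293 cells carrying ER-alpha-UAS-bla reporter stimulated with 17beta-estradiol; nearly all actives have a fitted effect of over 45% in size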).
Experiment [4] can be described thus: qHTS assay to identify small molecule antagonists of the estrogen receptor alpha (ER-alpha) signaling pathway using the BG1 cell line - cell viability counter screen (AID 743081).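 Further: compound given together with 17beta-estradiol as the ER stimulus; nearly all actives have a fitted effect of over 45% in size.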
Experiment [5] can be described thus: qHTS assay to identify aromatase inhibitors - cell viability counter screen (AID 743084).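 Further: cells stimulated with testosterone during compound exposure; nearly all actives have a fitted effect of over 55% in size.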
Experiment [6] addresses Aryl hydrocarbon receptor (Homo sapiens) (UniProt P35869). Description: qHTS assay to identify small molecule that activate the aryl hydrocarbon receptor (AhR) signaling pathway (AID 743085). Further: nearly all actives have a fitted effect of over 15% in size. Further: potency means the concentration at half of the fitted maximal effect.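 On activation: HG2L7.5c1 human HepG2 liver cells with stably integrated DRE-driven firefly reporter.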 Summed up: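 AhR agonist activity is inferred from enhanced light output of a DRE-controlled firefly luciferase reporter in HepG2 cells, measured with ONE-Glo following 24 h treatment at 37C.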

Experiment [7] in a line: qHTS assay to identify small molecule that activate the aryl hydrocarbon receptor (AhR) signaling pathway - cell viability counter screen (AID 743086). Further: nearly all actives have a fitted effect of over 45% in size. Further: potency means the concentration at half of the fitted maximal effect. Summed up:
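HepG2-AhR-luc (HG2L7.5c1) cells, 4000/well, were preincubated 5 h at 37C, exposed to compound in qHTS format for 24 hr at 37C, then given CellTiter-Fluor for 30 min; viability was read as fluorescence in the reporter wells.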

The target of experiment [8] is Peroxisome proliferator-activated receptor gamma (Homo sapiens) (UniProt P37231). Description: qHTS assay to identify small molecule agonists of the peroxisome proliferator-activated receptor gamma (PPARg) signaling pathway (AID 743094; active means well fitted activation curve with a large enough effect in the signal ratio in the repeat runs, not every such curve was filed as active; inconclusive means weak or mixed curves, or effect the other way; inactive means no such curve, though single readings can be large or run the other way; the % refers to the signal ratio). The method in brief:
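Cell-based bla reporter, HEK293H background, PPARg-driven UAS. Pre-incubation 5 h, 37C, 5% CO2. Compound 17 h, 37C. Substrate 1 h RT; fluorescence.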

Experiment [9] shares this target. Nature of the experiment: qHTS assay to identify small molecule antagonists of the peroxisome proliferator-activated receptor gamma (PPARg) signaling pathway (AID 743191; calls by dose curve; further: nearly all actives have a fitted effect of over 30% in size). The method in brief: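 GeneBLAzer PPARg UAS-bla HEK293H cells carrying a UAS-driven beta-lactamase reporter were plated at 3000 cells/well, preincubated 5 h at 37C, then given compound for 17 h at 37C; LiveBLAzer B/G FRET substrate was read after 1 h at room temperature.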

Experiment [10] in a line: qHTS assay to identify small molecule antagonists of the peroxisome proliferator-activated receptor gamma (PPARg) signaling pathway - cell viability counter screen (AID 743194). Further: nearly all actives have a fitted effect of over 55% in size. The method in brief: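 PPARg-UAS-bla HEK293H cells were plated, rested 5 h at 37 C, then treated with compounds plus rosiglitazone (50 nM final) for 17 h at 37 C; viability was then read by CellTiter-Glo luminescence after 30 min at room temperature.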

Experiment [11] in a line: qHTS assay for small molecule agonists of the antioxidant response element (ARE) signaling pathway (AID 743202; active means well fitted activation curve with a large enough effect in the signal ratio in the repeat runs, not every such curve was filed as active; inconclusive means weak or mixed curves, or effect the other way; inactive means no such curve, though single readings can be large or run the other way; the % refers to the signal ratio; further: potency means the concentration at half of the fitted maximal effect). The method in brief: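 Following a 16 h, 37 C exposure of reporter HepG2 cells (ARE-driven beta-lactamase, 2,000 cells/well) to compounds, FRET substrate was applied for 2 h at room temperature and fluorescence intensity recorded.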
Experiment [12] is described as follows: qHTS assay for small molecule activators of the heat shock response signaling pathway - cell viability counter screen (AID 743209). Further: nearly all actives have a fitted effect of over 50% in size. Further: potency means the concentration at half of the fitted maximal effect. Summed up: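 Same-well multiplex: after 2.5 h room-temperature incubation with LiveBLAzer B/G substrate and fluorescence reading, CellTiter-Glo reagent was added to HSE-bla HeLa cells that had received compound for 5 h at 37 C; luminescence read after 30 min.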

Experiment [13] in a line: qHTS assay to identify small molecule antagonists of the thyroid receptor (TR) signaling pathway (AID 743065). Further: nearly all actives have a fitted effect of over 55% in size. Further: potency means the concentration at half of the fitted maximal effect. Summed up: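 GH3.TRE-Luc rat pituitary cells carrying two TR response elements driving luciferase were plated for 4 h, given compound plus 1 nM T3 (final), and incubated 23.5 h at 37 C. ONE-Glo luminescence measured reporter inhibition; CellTiter-Fluor fluorescence tracked cytotoxicity.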

A further experiment deals with Aromatase (Homo sapiens) (UniProt P11511). Nature of the experiment: qHTS assay to identify aromatase inhibitors (AID 743083). Further: nearly all actives have a fitted effect of over 55% in size. Further: potency means the concentration at half of the fitted maximal effect.
The nature of experiment [14]: qHTS assay for small molecule agonists of the antioxidant response element (ARE) signaling pathway - cell viability counter screen (AID 743203; calls by dose curve; further: nearly all actives have a fitted effect of over 55% in size; further: potency means the concentration at half of the fitted maximal effect). Summed up:
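Measured in the same wells as the beta-lactamase ARE reporter, this read-out is CellTiter-Glo luminescence from HepG2 ARE-bla cells given compounds for 16 hrs.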

Experiment [15] in a line: qHTS assay for small molecule activators of the heat shock response signaling pathway (AID 743210; active means well fitted activation curve with a large enough effect in the signal ratio in the repeat runs, with a control signal flat, not every such curve was filed as active; inconclusive means weak or mixed curves; the % refers to the signal ratio). Summed up:
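Heat shock element–beta-lactamase HeLa reporter cells; qHTS with compounds for 5 h at 37 C; detection by FRET substrate fluorescence after 2.5 h at RT.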

The target in experiment [16] is Estrogen receptor (Homo sapiens) (UniProt P03372). Description: qHTS assay to identify small molecule agonists of the estrogen receptor alpha (ER-alpha) signaling pathway (AID 743075; calls by dose curve;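 further: HEK293 GripTite cells with ER-alpha and UAS-driven beta-lactamase reporter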; further: potency means the concentration at half of the fitted maximal effect).
Experiment [17] shares this target. Nature of the experiment: qHTS assay to identify small molecule agonists of the estrogen receptor alpha (ER-alpha) signaling pathway using the BG1 cell line (AID 743079). Further: nearly all actives have a fitted effect of over 20% in size. Further: potency means the concentration at half of the fitted maximal effect. The note with it: BG1Luc4E2 cells, ERE-luciferase agonist, 22 h; activation: at 70.3 µM (top of the series).
Experiment [18] can be described thus: qHTS assay to identify small molecule antagonists of the estrogen receptor alpha (ER-alpha) signaling pathway using the BG1 cell line (AID 743080; calls by dose curve;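 further: BG1 cells stimulated with 17beta-estradiol alongside compound; nearly all actives have a fitted effect of over 25% in size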; further: potency means the concentration at half of the fitted maximal effect). The method in brief:
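After 5 days in phenol-red-free 10% charcoal-stripped FBS medium, BG1-Luc-4E2 cells were seeded, left 24 h at 37 C, co-treated with compounds and 17beta-estradiol for 21.5 h, then assayed for viability and luciferase.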

Experiment [19] has as its target Estrogen receptor (Homo sapiens) (UniProt P03372). Description: qHTS assay to identify small molecule antagonists of the estrogen receptor alpha (ER-alpha) signaling pathway (AID 743069; active means well fitted curve in the direction sought with a large enough effect in the signal ratio in the repeat runs, not every such curve was filed as active; inconclusive means weak or mixed curves, or effect the other way; inactive means no such curve, though single readings can be large or run the other way; the % refers to the signal ratio; further: potency means the concentration at half of the fitted maximal effect). The method in brief:
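A 17beta-estradiol challenge was applied right after compound transfer to ER-alpha-UAS-bla HEK293 cells previously kept in charcoal-stripped serum. Plates stood 18 hr at 37C and 5% CO2; fluorescence was read following 2 hr FRET substrate loading at room temperature.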

Several values for one entry are separate records, joined by “and”; a condition that tells them apart may be missing. Identical values can stand only once. Some compounds were tested as several samples or in several runs, with calls that do not always agree. Activity calls are given as the source filed them. Unless noted, the call rests on the fitted dose curve; in most records, active means well fitted curve in the direction sought with a large enough effect in the repeat runs; inconclusive means weak or mixed curves; inactive means no such curve, though single readings can be large; an effect the other way counts as inactive or inconclusive.

Estrogen receptor (Homo sapiens), sequence (P03372 whole entry, looked up): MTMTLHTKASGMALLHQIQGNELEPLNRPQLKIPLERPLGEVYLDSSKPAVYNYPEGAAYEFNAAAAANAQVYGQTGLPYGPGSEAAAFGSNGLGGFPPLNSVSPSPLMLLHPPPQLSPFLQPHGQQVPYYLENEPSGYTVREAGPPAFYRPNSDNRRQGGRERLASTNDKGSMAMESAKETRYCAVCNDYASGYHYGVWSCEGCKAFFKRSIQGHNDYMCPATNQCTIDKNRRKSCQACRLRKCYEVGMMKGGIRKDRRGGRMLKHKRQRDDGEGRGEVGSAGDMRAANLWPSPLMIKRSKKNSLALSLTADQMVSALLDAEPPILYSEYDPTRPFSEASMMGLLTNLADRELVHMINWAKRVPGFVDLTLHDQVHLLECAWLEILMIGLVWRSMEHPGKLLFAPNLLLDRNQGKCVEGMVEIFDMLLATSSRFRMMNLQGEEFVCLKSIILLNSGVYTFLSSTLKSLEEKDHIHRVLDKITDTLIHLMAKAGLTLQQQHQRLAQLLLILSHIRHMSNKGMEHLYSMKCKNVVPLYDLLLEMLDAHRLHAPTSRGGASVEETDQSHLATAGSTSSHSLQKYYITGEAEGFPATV
Peroxisome proliferator-activated receptor gamma (Homo sapiens), sequence (P37231 whole entry, looked up): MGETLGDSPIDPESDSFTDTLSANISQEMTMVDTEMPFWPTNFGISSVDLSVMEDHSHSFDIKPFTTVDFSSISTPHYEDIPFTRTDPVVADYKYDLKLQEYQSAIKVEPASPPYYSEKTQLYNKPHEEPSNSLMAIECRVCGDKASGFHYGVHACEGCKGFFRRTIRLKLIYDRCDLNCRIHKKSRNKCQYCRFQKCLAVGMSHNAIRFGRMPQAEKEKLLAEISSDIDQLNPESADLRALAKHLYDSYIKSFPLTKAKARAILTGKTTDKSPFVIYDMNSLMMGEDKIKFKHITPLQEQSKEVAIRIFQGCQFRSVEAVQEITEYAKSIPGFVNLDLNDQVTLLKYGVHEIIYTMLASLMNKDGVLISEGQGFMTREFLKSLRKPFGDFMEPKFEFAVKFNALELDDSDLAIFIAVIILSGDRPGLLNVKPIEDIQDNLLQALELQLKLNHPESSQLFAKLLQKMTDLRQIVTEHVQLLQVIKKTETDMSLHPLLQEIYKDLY
Aromatase (Homo sapiens), sequence (P11511 whole entry, looked up): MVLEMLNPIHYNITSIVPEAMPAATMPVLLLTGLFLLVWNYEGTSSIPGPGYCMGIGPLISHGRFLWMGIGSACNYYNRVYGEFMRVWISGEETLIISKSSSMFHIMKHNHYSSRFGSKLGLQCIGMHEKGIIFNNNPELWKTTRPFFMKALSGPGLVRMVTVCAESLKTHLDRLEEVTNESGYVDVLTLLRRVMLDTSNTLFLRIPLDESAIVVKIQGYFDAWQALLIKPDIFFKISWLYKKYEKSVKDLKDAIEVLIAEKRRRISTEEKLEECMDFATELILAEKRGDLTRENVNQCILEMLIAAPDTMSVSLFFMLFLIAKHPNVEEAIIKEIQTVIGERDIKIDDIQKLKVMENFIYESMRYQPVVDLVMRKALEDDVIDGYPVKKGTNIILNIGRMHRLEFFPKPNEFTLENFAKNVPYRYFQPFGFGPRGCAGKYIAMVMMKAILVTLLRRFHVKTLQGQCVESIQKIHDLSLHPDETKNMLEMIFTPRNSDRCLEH
Aryl hydrocarbon receptor (Homo sapiens), sequence (P35869 whole entry, looked up): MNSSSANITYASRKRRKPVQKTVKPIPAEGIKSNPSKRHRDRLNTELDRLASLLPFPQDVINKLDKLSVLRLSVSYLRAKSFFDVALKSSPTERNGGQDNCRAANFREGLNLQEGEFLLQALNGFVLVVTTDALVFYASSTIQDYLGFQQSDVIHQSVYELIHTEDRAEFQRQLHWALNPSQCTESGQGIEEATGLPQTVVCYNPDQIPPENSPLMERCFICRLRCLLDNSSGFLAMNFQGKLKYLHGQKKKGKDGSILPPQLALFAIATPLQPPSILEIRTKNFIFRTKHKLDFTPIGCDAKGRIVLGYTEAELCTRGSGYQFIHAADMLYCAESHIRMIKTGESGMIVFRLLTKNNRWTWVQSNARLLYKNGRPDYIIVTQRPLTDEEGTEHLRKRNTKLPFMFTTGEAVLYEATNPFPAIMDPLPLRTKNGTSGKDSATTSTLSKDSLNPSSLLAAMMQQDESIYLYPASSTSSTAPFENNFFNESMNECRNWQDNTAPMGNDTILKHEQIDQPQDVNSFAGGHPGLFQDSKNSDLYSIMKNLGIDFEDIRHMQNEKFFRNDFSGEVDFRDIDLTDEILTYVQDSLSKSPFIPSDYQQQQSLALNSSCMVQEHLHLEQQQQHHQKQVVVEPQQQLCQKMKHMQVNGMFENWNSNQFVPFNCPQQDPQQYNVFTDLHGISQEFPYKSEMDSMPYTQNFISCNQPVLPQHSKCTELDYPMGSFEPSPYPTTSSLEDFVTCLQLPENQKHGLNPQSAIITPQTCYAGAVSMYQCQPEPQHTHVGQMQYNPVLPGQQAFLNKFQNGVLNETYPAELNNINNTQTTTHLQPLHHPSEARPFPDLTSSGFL

Turning to `O=C1CCCCCCCCCCOCCCCO1`, the Potency entry in experiment [1], in [3], in [4], in [5], in experiment [6] and in experiment [7] was “inactive” in each case. The Potency entry in experiment [8], in experiment [9], in experiment [10], in [11] and in [12] was “inactive” in each case. In addition, the outcome in experiment [2] was inactive.

With `CCC1CO1` (centres undefined), the Potency entry (in [1]; in [13]; in experiment [4]; with Aromatase (Homo sapiens); in experiment [5]; in experiment [6]) was “inactive” each time. The Potency entry in experiment [7], in [8], in experiment [11], in [14], in experiment [12] and in experiment [15] was “inactive” in each case. Besides, in experiment [2], the compound was classed as inactive.

In the case of `CCCCC(CC)COP(=O)(O)O` (centres undefined), the Potency result in experiment [1], in experiment [3], in experiment [16], in experiment [17], in experiment [18] and in experiment [4] was “inactive” each time. The Potency entry (in the experiment with Aromatase (Homo sapiens); in [5]; in [7]; in [10]; in experiment [14]; in experiment [12]) was “inactive” throughout. For the same compound, the Potency entry in [15] is “inactive”. In addition, the call in [2] was inactive.

For the compound `O=C1Cc2ccccc2N1c1c(Cl)cccc1Cl`, the Potency result (in experiment [1]; in experiment [3]; in experiment [4]; in the experiment with Aromatase (Homo sapiens); in [5]; in [6]) was “inactive” throughout. The Potency entry in experiment [8], in experiment [10], in experiment [14], in experiment [12] and in experiment [15] was “inactive” in each case. In addition, the compound was called inactive in experiment [2]. Also, the Potency in experiment [16] was 43.6 µM [inconclusive] (active); in experiment [17], 10.9 µM (active); in [18], 68.6 µM (active).

As to `C=Cc1ccc(S(=O)(=O)O)cc1`, the Potency result was “inactive and 9.69 µM (active)” in experiment [1]; 23.7 µM (active) and inactive in experiment [17]. The result in [2] was inactive. Besides, the Potency entry (in experiment [19]; in experiment [3]; in experiment [16]; in [18]; in experiment [4]; with Aromatase (Homo sapiens)) was “inactive” throughout. Besides, the Potency entry in experiment [5], in [6], in [7], in [8] and in [12] was “inactive” each time.

Consider `C[C@@H](O[C@H]1OCCN(Cc2n[nH]c(=O)[nH]2)[C@H]1c1ccc(F)cc1)c1cc(C(F)(F)F)cc(C(F)(F)F)c1`, for which the Potency in [1] is 13.3 µM (active); in experiment [13] it was 10.6 µM (active); with Aromatase (Homo sapiens) it was 29.8 µM (active); in experiment [12] it was 29.8 µM (active). Also, the Potency entry in experiment [4], in [6] and in [8] was “inactive” each time.

As to `COc1ccccc1N1CCN(CC(O)COc2cccc3ccccc23)CC1` (centres undefined), the results for the Potency in experiment [1] and in [6] were 26.6 µM (active) and 29.8 µM (active), respectively. For the same compound, the compound was called inactive in experiment [2]. Further, the Potency result (in experiment [3]; in experiment [4]; with Aromatase (Homo sapiens); in experiment [5]; in experiment [7]; in [8]) was “inactive” in each case. Moreover, the Potency entry in [10], in experiment [14] and in experiment [12] was “inactive” each time.

On to `CC(=O)[C@H]1[C@H](C#N)C[C@H]2[C@@H]3CC=C4C[C@@H](O)CC[C@]4(C)[C@H]3CC[C@@]21C`, for which the Potency entry (in experiment [1]; in experiment [3]; in [16]; in experiment [18]; in [4]; with Aromatase (Homo sapiens)) was “inactive” in each case. Also, the Potency result in experiment [5], in experiment [6], in experiment [7], in [8], in experiment [10] and in [14] was “inactive” in each case. The Potency result in experiment [12] and in [15] was “inactive” each time. Further, the compound was classed as inactive in experiment [2]. Moreover, the Potency in experiment [11] was 33.1 µM (active).

Take `CC(C)C[C@H](NC(=O)[C@H](CCc1ccccc1)NC(=O)CN1CCOCC1)C(=O)N[C@@H](Cc1ccccc1)C(=O)N[C@@H](CC(C)C)C(=O)[C@@]1(C)CO1`: the Potency in experiment [1] is 0.0422 µM (active); in [13], 0.0298 µM (active); in [19] it was 0.601 µM [inconclusive] (active); in experiment [18], 0.188 µM (active); with Aromatase (Homo sapiens) it was 0.0335 µM (active); in [7] it was 0.0473 µM (active). Moreover, the results for the Potency in [11] and in experiment [14] were 0.0668 µM (active) and 3.76 µM (active), respectively. The Potency entry in experiment [4], in experiment [6] and in experiment [12] was “inactive” in each case.

The values above are taken from PubChem BioAssay (Tox21).
